{"source": "PubChem BioAssay AID449762", "about": "(Southern Research Specialized Biocontainment Screening …, 2010)", "note": "The whole screen tested about 330,000 compounds, of which about 1,900 (0.58%) were called active. Another 4% or so got no clear call; they are omitted. A selection follows. Results with a measured potency or affinity are listed apart. A number with no mark means an inactive call. No stated cut-off is given here; in the data, inconclusive means inhibition above about 70% without an active follow-up result; inactive means below that."}
{"assay": "M. tuberculosis growth inhibition, HTS (AID 449762);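 further: bacterial growth assessed after seven days of incubation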", "settings": "M. tuberculosis H37Rv growth inhibition, 7H9 media; at 25 µM; hits give high values", "units": {"inhibition": "%"}}
{"smiles": "O=C(Nc1ccc2nc3ccccc3nc2c1)c1ccccc1", "inhibition": -0.69}
{"smiles": "CC(=O)Nc1ccc2nc3ccccc3nc2c1", "inhibition": -9.66}
{"smiles": "COc1ccc(C)cc1NC(=O)CN1CCCC1c1ccc2c(c1)OCCCO2", "note": "(configuration not stated)", "inhibition": 5.61}
{"smiles": "COc1ccc(NC(=O)CCCCCN2C(=O)c3ccccc3C2=O)c(OC)c1", "inhibition": -6.73}
{"smiles": "C/C(=N\\Nc1cccc(Cl)c1)c1ccc(-n2ccnc2)cc1", "inhibition": 0.99}
{"smiles": "C/C(=N\\Nc1ccccc1Cl)c1ccc(-n2ccnc2)cc1", "inhibition": 58.6}
{"smiles": "COc1cccc(-c2cc(C(F)(F)F)c(C#N)c(=O)[nH]2)c1", "inhibition": -9.57}
{"smiles": "Cc1csc(=Nc2ccccc2)n1Cc1ccco1", "inhibition": 11.3}
{"smiles": "N#Cc1c(NC(=O)CSc2nnnn2C2CCCCC2)sc2c1CCCC2", "inhibition": -13.1}
{"smiles": "Cn1nnnc1SCC(=O)Nc1nc2c(s1)CCCC2", "inhibition": 2.88}
{"smiles": "Cc1ccc(N(CC(=O)NCc2ccco2)C(=O)CCC(=O)Nc2nccs2)c(C)c1", "inhibition": 1.4}
{"smiles": "Cc1cc(N2CCC(C(=O)N3CCN(c4cccc(C)c4C)CC3)CC2)n2ncnc2n1", "inhibition": -0.67}
{"smiles": "COc1ccc(/C=C/C(=O)c2ccc(OC)cc2OC)cc1", "inhibition": 58.4}
{"smiles": "COc1ccc2cc(C(=O)/C=C/c3cc(OC)c(O)c(OC)c3)ccc2c1", "inhibition": 36.1}
{"smiles": "CC(=O)c1cccc(N2C(=NC(=O)CCc3ccccc3)SC3CS(=O)(=O)CC32)c1", "note": "(configuration not stated)", "inhibition": 1.65}
{"smiles": "Cc1ccc(S(=O)(=O)NNC(=O)CCC(=O)Nc2ccc(C)cc2C)cc1", "inhibition": 5.58}
{"smiles": "COc1cc(SC)ccc1C(=O)OCC(=O)NC1CCCCC1", "inhibition": -4.21}
{"smiles": "CCCCCC1CC(CC(=O)Nc2ccc([N+](=O)[O-])cc2)C(=O)O1", "note": "(configuration not stated)", "inhibition": 68.8}
{"smiles": "CCCCCCC1CC(CC(=O)Nc2ccc([N+](=O)[O-])cc2)C(=O)O1", "note": "(configuration not stated)", "inhibition": 5.26}
{"smiles": "O=C(CCNS(=O)(=O)c1ccc(F)c(Cl)c1)NCc1ccccc1F", "inhibition": -9.24}
{"smiles": "O=C(COC(=O)Cc1ccsc1)NCc1ccc(Cl)cc1", "inhibition": 8.12}
{"smiles": "Cc1cc(C)c(C(=O)CC(=O)c2ccccc2Cl)c(O)c1", "inhibition": 6.33}
{"smiles": "Cc1cccc(C(=O)CC(=O)c2cc(Cl)ccc2O)c1", "inhibition": 0.28}
{"smiles": "Cc1ccc(-c2nnc(SCC(=O)N/N=C/c3c(C)nn(-c4ccccc4)c3C)n2-c2ccc(C)cc2)cc1", "inhibition": 5.96}
{"smiles": "CCCN1CCN(CC(O)COC(c2ccc(OC)cc2)c2ccc(OC)cc2)CC1", "note": "(configuration not stated)", "inhibition": 6.36}
{"smiles": "COc1ccc(CCN(C)CC(O)COC(c2ccc(F)cc2)c2ccc(F)cc2)cc1OC", "note": "(configuration not stated)", "inhibition": 6.55}
{"smiles": "O=C(NN1CC(C(=O)OCc2ccc(Cl)cc2Cl)CC1=O)c1ccccc1", "note": "(configuration not stated)", "inhibition": -12}
{"smiles": "O=C(c1ccc(C(=O)N2CCN(c3ccccc3F)CC2)nc1)N1CCN(c2ccccc2F)CC1", "inhibition": -7.27}
{"smiles": "CC1(OC(=O)c2cccs2)C(=O)C=C2C=C(c3ccsc3)OC=C2C1=O", "note": "(configuration not stated)", "inhibition": -0.64}
{"smiles": "O=C(Nc1ccc(Cn2ccnc2)cc1)c1cccc(C(F)(F)F)c1", "inhibition": 7.08}
{"smiles": "O=C(CSC1CCCCC1)Nc1nccs1", "inhibition": -8.08}
{"smiles": "O=C(Nc1ncc(Cc2ccccc2Cl)s1)c1ccc([N+](=O)[O-])cc1", "inhibition": 10.6}
{"smiles": "CC(C)C(=O)Nc1ncc(Cc2ccccc2Cl)s1", "inhibition": -0.61}
{"smiles": "COc1ccc(C(=O)OCC(=O)Nc2c(C)cccc2C)cc1", "inhibition": 0.88}
{"smiles": "CC1CCCC(NC(=O)CSC2=Nc3ccccc3C3CC=NN23)C1C", "note": "(configuration not stated)", "inhibition": 11.7}
{"smiles": "Cc1cc(C)n(-c2nc(NCCO)c3c4c(sc3n2)CCCC4)n1", "inhibition": 10.4}
{"smiles": "Cc1cc(C)n(-c2nc(NCCCN(C)C)c3c4c(sc3n2)CCCC4)n1", "inhibition": 9.07}
{"smiles": "CN1CCN(/N=C/c2ccc(Br)cc2)CC1", "inhibition": 2.12}
{"smiles": "O=C(NN=Cc1cccc([N+](=O)[O-])c1)c1cc(-c2cccnc2)nc2ccccc12", "inhibition": 5.59}
{"smiles": "CC1=CC(=O)C(C(C)C)=CC1=NC(=O)c1ccc(C)cc1", "inhibition": 3.21}
{"smiles": "CC1=CC(=O)C(C(C)C)=C/C1=N/OC(=O)c1cccc([N+](=O)[O-])c1", "inhibition": -5.41}
{"smiles": "CCCOc1ccc(-c2csc3ncn(Cc4ccc(C(=O)O)cc4)c(=O)c23)cc1", "inhibition": 11.8}
{"smiles": "CC1CCc2nc(/C(C#N)=C/c3ccncc3)sc2C1", "note": "(configuration not stated)", "inhibition": 17.6}
{"smiles": "COc1cc(/C=C(\\C#N)c2nc3c(s2)CCCC3)ccc1O", "inhibition": 67.9}
{"smiles": "O=C(NCCC(=O)N1CCN(c2ccccn2)CC1)c1ccc(Cl)cc1", "inhibition": 9.44}
{"smiles": "CC1(C)Cc2c(cnn2-c2ccccc2)C(=O)/C1=N\\NC(=O)c1ccccc1", "inhibition": 6.2}
{"smiles": "CC1(C)Cc2c(cnn2-c2ccccc2)C(=O)/C1=N\\NC(=O)c1ccccc1O", "inhibition": 0.99}
{"smiles": "COc1cccc(C2CC(c3ccc(Br)cc3)=NN2C(=O)c2ccncc2)c1OC", "note": "(configuration not stated)", "inhibition": 10.4}
{"smiles": "C=C1CCC[C@]2(C)C[C@H]3OC(=O)C(CNC(C)CC)[C@H]3CC12", "note": "(some centres not stated)", "inhibition": 7.33}
{"smiles": "C=C1CCC[C@]2(C)C[C@H]3OC(=O)C(CNCC(C)C)[C@H]3CC12", "note": "(some centres not stated)", "inhibition": -0.86}
{"smiles": "CN(C)C(=O)c1ccc(Cl)cc1[N+](=O)[O-]", "inhibition": -3.01}
{"smiles": "COc1ccc(S(=O)(=O)N(C)C[C@H]2Oc3c(NC(=O)NC(C)C)cccc3C(=O)N([C@H](C)CO)C[C@@H]2C)cc1", "inhibition": -6.16}
{"smiles": "c1ccc(-c2csc3ncnc(NCCCN4CCOCC4)c23)cc1", "inhibition": 0.1}
{"smiles": "O=c1c2ccccc2nc2c3ccccc3c(NCCN3CCOCC3)nn12", "inhibition": 7.65}
{"smiles": "COc1cccc(CNS(=O)(=O)c2c(C(=O)N3CCCC3)c(C)n(C)c2C)c1", "inhibition": 3.63}
{"smiles": "COc1ccc(N2CC(C)Cn3c2nc2c3c(=O)[nH]c(=O)n2C)cc1", "note": "(configuration not stated)", "inhibition": -7.69}
{"smiles": "NC(=O)c1c(NC(=O)CSc2nnc(Cc3ccccc3)n2Cc2ccco2)sc2c1CCC2", "inhibition": 55.7}
{"smiles": "CC(=O)OCC1OC(n2ccc3ccccc32)C(OC(C)=O)C(OC(C)=O)C1OC(C)=O", "note": "(configuration not stated)", "inhibition": -6.94}
{"smiles": "CC(=O)c1cccc(OCC(=O)N2CCN(CC(=O)Nc3cccc(F)c3)CC2)c1", "inhibition": -12.4}
{"smiles": "O=C(CN1CCN(S(=O)(=O)c2ccc(F)cc2)CC1)Nc1ccc(Cl)c(C(F)(F)F)c1", "inhibition": 3.5}
{"smiles": "COc1ccc(NC(=O)c2sc3nc(C)nc(N4CCOCC4)c3c2C)c(OC)c1", "inhibition": -1.8}
{"smiles": "CCOc1ccccc1NC(=O)c1sc2nc(C)nc(N3CCOCC3)c2c1C", "inhibition": 10.4}
{"smiles": "CC(C)(C)OC(=O)C[C@H]1C/C=C\\C[C@H](CC(=O)N(CCO)Cc2ccccc2)C(=O)N[C@@H](c2ccccc2)COC1=O", "inhibition": -6.06}
{"smiles": "COc1ccc(OC)c(NS(=O)(=O)Cc2ccccc2)c1", "inhibition": -14.1}
{"smiles": "Cc1cc(=O)oc2c(C)c(OC(C)C(=O)NCC3CCC(C(=O)O)CC3)ccc12", "note": "(configuration not stated)", "inhibition": 1.04}
{"smiles": "Cn1ncc(Cl)c1C(=O)Nc1nnc(C2CC2)s1", "inhibition": -2.94}
{"smiles": "N#CCCN(C(=O)COC(=O)Cc1c[nH]c2ccccc12)c1ccccc1", "inhibition": 1.58}
{"smiles": "N#CCCN(C(=O)COC(=O)CCc1nc2ccccc2c(=O)[nH]1)c1ccc(F)cc1", "inhibition": -3.42}
{"smiles": "COc1ccc(NC(=O)C2CCN(S(C)(=O)=O)CC2)cc1", "inhibition": -4.9}
{"smiles": "O=C(CC1SC(=NCC2CCCO2)NC1=O)Nc1cccc2ccccc12", "note": "(configuration not stated)", "inhibition": 6.34}
{"smiles": "CC(Oc1ccc(Br)cc1)C(=O)NCC(C)(C)N1CCOCC1", "note": "(configuration not stated)", "inhibition": 4.22}
{"smiles": "COc1cccc(CC(=O)N2CCN(c3ccccc3[N+](=O)[O-])CC2)c1", "inhibition": 5.35}
{"smiles": "CCc1nc(-c2ccc(-c3ccc(OC)cc3)nc2OC)no1", "inhibition": 68.2}
{"smiles": "COc1ccc(-c2ccc(-c3noc(C)n3)c(OC)n2)cc1", "inhibition": 5.33}
{"smiles": "COc1cc(OC)cc(OCC(O)Cn2ccnc2)c1", "note": "(configuration not stated)", "inhibition": 7.96}
{"smiles": "CCC(CC)C(=O)Nc1cc(C(=O)NCCc2ccccc2)ccc1Cl", "inhibition": 1.26}
{"smiles": "Cc1ccc(NC(=O)CN2C(=O)NC(Cc3ccccc3)C2=O)c(Br)c1", "note": "(configuration not stated)", "inhibition": -0.06}
{"smiles": "Cc1ccc(SCCC(=O)OC(C(=O)NC(N)=O)C(C)C)cc1", "note": "(configuration not stated)", "inhibition": -4.48}
{"smiles": "CSCC[C@H](NC(=O)c1nn(C)c(=O)c2ccccc12)c1nc2ccccc2[nH]1", "inhibition": -4.72}
{"smiles": "Cn1nc(C(=O)Nc2ccccc2N2CCCC2)c2ccccc2c1=O", "inhibition": 54.7}
{"smiles": "CCCCn1nc(C(=O)NCc2ccccc2CN2CCCC2)c2ccccc2c1=O", "inhibition": -5.37}
{"smiles": "CCCn1nc(C(=O)Nc2cc(C(=O)OC)ccc2C)c2ccccc2c1=O", "inhibition": 3.29}
{"smiles": "CCn1nc(C(=O)N[C@@H](CCSC)c2nc3ccccc3[nH]2)c2ccccc2c1=O", "inhibition": 1.2}
{"smiles": "CCCn1nc(C(=O)NNC(=O)c2ccc(OC(F)F)cc2)c2ccccc2c1=O", "inhibition": 3.96}
{"smiles": "C/C(=N\\NC(=O)CNC(=O)C1COc2ccccc2O1)c1ccc(Cl)cc1", "note": "(configuration not stated)", "inhibition": 1.09}
{"smiles": "COc1ccc(/C=C/C(=O)OCC(=O)Nc2ccc(Cl)cn2)cc1", "inhibition": 10.3}
{"smiles": "CN1CC[n+]2cnc3ccccc3c21", "inhibition": -2.8}
{"smiles": "CC1(C)CC(NC(=O)C2CCN(S(=O)(=O)c3ccccc3C(F)(F)F)CC2)CC(C)(C)N1", "inhibition": -16.1}
{"smiles": "COc1ccccc1C(=O)COC(=O)Cn1nc(C)c([N+](=O)[O-])c1C", "inhibition": -2.3}
{"smiles": "CCc1cc(=O)oc2c3c(cc(OCC(=O)NCCN4CCOCC4)c12)OC(C)(C)CC3", "inhibition": -4.22}
{"smiles": "c1ccc(-c2nc(-n3ccnc3)nc(-n3ccnc3)n2)cc1", "inhibition": 22.2}
{"smiles": "c1ccc(-n2ccnc2)cc1", "inhibition": 62.1}
